HT1080-NT tox: kills 2HG-producing HT-1080-NT fibrosarcoma cells. actives 1.6% (n = 360,000). HT-1080-NT fibrosarcoma viability, CellTiter-Glo ATP luminescence, 48 h. AID 686970. Potency, µM (titrated, usually from 46.1 µM), for the others: at the top dose activity, negative = less viability, hits mostly cytotoxic;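 also: NT is the 2HG producing partner of a matched IDH1 knockdown line; potency is read from the fitted curve at half-maximal effect; 0% = DMSO-treated cells and -100% = media-only wells without cells; nearly all actives have a fitted effect of over 55% in size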
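Viability of the 2HG-overproducing fibrosarcoma line after 48 hours of compound exposure at 37 degrees C was determined by luminescence with CellTiter-Glo, and concentration-effect curves were then fitted and categorized.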
TDP1 cell noCPT: qHTS for Inhibitors of human tyrosyl-DNA phosphodiesterase 1 (TDP1): qHTS in cells in absence of CPT; DT40 Tdp1-/- hTDP1 cells, no CPT, ATP luminescence, 48 h; Potency, µM (top dose mostly 46.2 µM), inactives show at the top dose activity change, negative = growth inhibition, actives largely listed as inhibitors; actives 15% (n = 420,000); AID 686978, 2013; also: potency is read from the fitted curve at half-maximal effect; nearly all actives have a fitted effect of over 55% in size
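Compound effects on proliferation are scored in DT40 Tdp1-/-;hTDP1 cells in the absence of CPT. ATP levels (CellTiter-Glo luminescence) are recorded after a ≥48 hr, 37 °C incubation.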
IL1B secr inh: inflammasome signaling inhibition, IL-1 beta readout; THP-1 LPS/ATP IL-1B secretion, AlphaLISA, 16 h; hits give low values; actives 4.7% (n = 360,000); activity change, % at 57.5 µM; in the data active = activity change below about -50%; inconclusive = mostly about -30% to -49%
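THP-1 cells pretreated 1 hr with compounds (up to 57.5 uM final), then stimulated with LPS (250 ng/mL final) plus ATP (1.25 mM final); secreted IL-1B measured by AlphaLISA after 16 hr, decreased signal indicating inhibition.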
HT1080 IDH1KD tx: HT-1080 IDH1 knockdown cell toxicity (counter line) | HT-1080 IDH1 knockdown viability, ATP luminescence, 48 h | Potency, µM (titrated, usually from 46.1 µM), without a hit: at the highest dose activity, negative = toxicity, usual class: cytotoxic | actives 2% (n = 360,000);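 also: potency is read from the fitted curve at half-maximal effect; 0% = DMSO wells and -100% = cell-free medium wells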
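Luminescent ATP read-out (CellTiter-Glo, 10 min at room temperature) after 48 h compound exposure at 37 °C gave viability of IDH1-knockdown HT-1080 cells. Activity was normalised to DMSO and cell-free wells, then fitted as concentration-response curves.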
DT40 TDP1 CPT: DT40-hTDP1 cell growth loss with CPT; chicken DT40 Tdp1-/-;hTDP1 cells + 20 nM CPT, ATP luminescence, 48 h; Potency, µM (top dose mostly 46.2 µM), inactives show at the highest dose activity change, negative = growth inhibition, actives largely listed as inhibitors; actives 12% (n = 420,000); AID 686979; also: potency is read from the fitted curve at half-maximal effect; nearly all actives have a fitted effect of over 55% in size
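Chicken DT40 Tdp1-/- cells stably complemented with human TDP1 were seeded at 400 cells/well in medium containing 20 nM camptothecin, exposed to pin-transferred compounds, and grown at 37 °C for at least 48 hr. Viability was read as ATP luminescence.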
Numbers without * were called inactive; ? = inconclusive; nt = no result given; ! = not active in a repeat; [ ] = dose if it differs, or a comment. Only some compounds are listed: those with a hit (about 19% of all), similar ones and a draw of the others. Unless noted, calls follow the shape of the dose curve; as a rule, active = well fitted curve in the direction sought with a large enough effect; inconclusive = small, poorly fitted or top-dose-only effect, or another doubt; inactive = no such curve, though single readings can be large; an effect the other way counts as inactive or inconclusive. Unless noted, % is scaled to controls: 0 for no effect and ±100 for the full control effect.

SMILES | HT1080-NT tox | TDP1 cell noCPT | IL1B secr inh | HT1080 IDH1KD tx | DT40 TDP1 CPT
CCOC(=O)CN1C2=NCCN2c2ccccc21 | 7% | -7% | 18 | 3% | 5%
CCN(CC)CC(=O)N1c2ccccc2Sc2ccc(Cl)cc21 | 3% | -25% | -14 | 3% | -11%
Cc1cc(=O)oc2c3c(cc(OCC(=O)N[C@@H](CC(C)C)C(=O)O)c12)OC(C)(C)CC3 | 10% | -2% | 9 | 11% | 11%
O=C(Nc1ccc(N2CCN(c3ncccc3C(F)(F)F)CC2)nc1)c1cccs1 | 18µM* | 21µM* | -101* | 21µM* | 18µM*
COc1cc(Cl)c(NC(=O)CN(C)S(=O)(=O)c2ccc3[nH]c4c(c3c2)CCCC4)c(OC)c1 | nt | 18µM* | nt | nt | 23µM*
O=C(CSc1nnnn1C1CCCCC1)N1c2ccccc2Sc2ccccc21 | 0% | 21µM* | 0 | -7% | ?
CN(CCOc1ccccc1)C(=O)c1cc(S(=O)(=O)N2CCOCC2)c(Cl)cc1Cl | -11% | ? | -8 | -15% | 18µM*
CCc1nc2ccc(C(=O)N3CCN(C(C)=O)CC3)cn2c1N(CCC(C)C)CCN(C)C | 12% | -7% | -6 | 13% | -13%
Cc1cccc(C(=O)Nc2ccccc2OCc2cc(=O)n3c(C)csc3n2)c1 | nt | -3% | nt | nt | 0%
CC1CCCCN1C(=O)CSc1nnc(-c2cccc(Cl)c2)o1 (stereo unspecified) | nt | ? | nt | nt | 16µM*
CCN(C(=O)CN1C(=O)NC2(CCCc3ccccc32)C1=O)c1ccc(F)cc1 (stereo unspecified) | -4% | 16µM* | 4 | 8% | ?
CC(=O)Nc1cccc(NC(=O)Nc2ccc(F)cc2F)c1 | 18% | ? | 9 | 22% | 14%
CCN(CC(=O)Nc1cccc(OC)c1)CC(=O)Nc1ccccc1C | -7% | -23% | 5 | -1% | 1%
COC(=O)c1ccc(C(=O)Nc2ccc(F)cc2)cc1 | -16% | 8.2µM* | 11 | -12% | 10µM*
CCCc1nnc(SCC(=O)N2CCCCC2)n1CCCOC | 10% | -13% | -15 | 11% | -17%
CCc1ccc2nc(SCC(=O)N(CC)CC)c(C#N)cc2c1 | -1% | 15µM* | -5 | -2% | 21µM*
Cc1ccc(S(=O)(=O)N2CCN(C3CC(=O)N(c4ccc(F)cc4)C3=O)CC2)cc1C (stereo unspecified) | 0% | ? | -15 | 10% | -6%
COc1ccccc1CNc1nc(-c2ccccc2OC)nc2ccccc12 | nt | 21µM* | nt | nt | 18µM*
Nc1ncnc2c1ncn2[C@H]1O[C@@H](CSCC[C@@H](N)C(=O)O)[C@H](O)[C@@H]1O | nt | -1% | nt | nt | 17%
O=C(COc1ccc(Br)cc1CO)Nc1ccc(F)cc1 | 13% | -21% | -12 | 5% | -13%
CCN(CC)c1ccc(S(=O)(=O)N2CCOCC2)cc1NC(=O)CNCc1ccccc1 | -1% | 21µM* | -22 | -7% | ?
COc1ccc2c(ccc[n+]2[O-])c1 | 7% | 7% | 2 | -1% | -3%
O=C(N/N=C/c1ccc(OC(F)F)cc1)c1cc[n+]([O-])cc1 | 0% | -1% | 7 | 1% | 8%
O=c1c(Cl)c(Cl)cnn1-c1ccccc1 | 4.1µM* | 3.3µM* | -99* | 4.6µM* | 2.9µM*
Cc1cc(C)cc(NC(=O)C(=O)NCC2CCCN2S(=O)(=O)c2cccs2)c1 (stereo unspecified) | 1% | 10µM* | -5 | -6% | 7.3µM*
SMILES | HT1080-NT tox | TDP1 cell noCPT | IL1B secr inh | HT1080 IDH1KD tx | DT40 TDP1 CPT
CCOc1ccc2[nH]cc(S(=O)(=O)c3ccc(Cl)cc3)c(=O)c2c1 | -14% | 9.2µM* | 2 | -14% | 9.2µM*
CCOC(=O)C1C(=O)CC(C)(O)C(C(=O)OCC)C1c1ccco1 (stereo unspecified) | -1% | 21µM* | 7 | -6% | 18µM*
COc1cc(OC)cc(C(=O)OCC(=O)NCc2ccco2)c1 | -5%[9.24 µM] | 14% | 0 | -2% | -13%
Cc1cn([C@H]2C[C@H](O)[C@@H](CNS(=O)(=O)c3ccc(NS(=O)(=O)N(C)C)cc3)O2)c(=O)[nH]c1=O | -5% | -24% | -21 | -1% | -4%
O=C(O)CCCC(=O)Nc1ccc(C(=O)NCc2cccnc2)cc1 | 4% | -6% | 2 | 5% | -4%
Cn1c(=O)cc(OCCCC(=O)Nc2cccc(Cl)c2)c2ccccc21 | 4% | ? | 4 | 6% | ?
CC(C)CCN(CC(=O)NC(C)(C)C)C(=O)C(=O)Nc1ccc2c(c1)OCCO2 | -1% | -2% | -3 | 2% | -2%
CN(c1ccccc1)S(=O)(=O)c1ccc(C(=O)Nc2nnc(C3CC3)o2)cc1 | -10% | 7% | -6 | 0% | 2%
C=CCNc1nc(-c2cc3ccccc3o2)cs1 | 4% | -18% | -95* | 2% | -20%
CC1=C(C(=O)N2CCOCC2)CC(CC(=O)NCC2CCCCC2)C(=O)N1Cc1ccc(C(C)(C)C)cc1 (stereo unspecified) | ? | ? | -53* | ? | 18µM*
CCn1cc2nc(SCc3cc(C)ccc3C)n(CCc3ccccc3)c(=O)c2n1 | nt | 18µM* | nt | nt | 21µM*
COc1cccc(CNC(=O)c2[nH]c3cc(C)ccc3c2Sc2ccccc2)c1 | nt | 15µM* | nt | nt | ?
O=Cc1cn(-c2ccccc2)nc1-c1ccc(F)cc1 | 2% | 21µM* | -18 | 5% | ?
COc1ccc(OC)c(-c2cc(C(=O)N3CCN(c4ccccc4)CC3)no2)c1 | -1% | 21µM* | 49 | -15% | ?
Nc1ccc(C(=O)n2c3ccccc3c3ccccc32)cc1 | ? | 2.3µM* | 17 | 0.92µM* | 1.8µM*
CN(C)CCCN(C(=O)c1ccco1)c1nc2c(F)cccc2s1 | -30% | ? | -15 | ? | ?
CCOC(=O)C1(CCOc2ccccc2)CCN(CCCn2cccn2)CC1 | -3% | ? | -12 | -5% | ?
COc1ccc(-c2nnc(SCC(=O)NCc3ccc(C)cc3)nc2-c2ccc(OC)c(OC)c2)cc1OC | nt | 18µM* | nt | nt | 15µM*
Cc1cc(C(=O)CCl)c(C)n1Cc1ccco1 | ? | 2.6µM* | -97* | ? | 2.6µM*

Source: PubChem
